Data from publication PMC4336329 (PLoS ONE, 2015).
Hit rate of the full screen: of about 310,000 compounds, about 14,000 (4.5%) showed an effect of 50% or more. The effect is printed as a negative number. The sample as a whole holds a higher share of strong results than the screen did.

Target: human ether-à-go-go-related gene (hERG) potassium channel (human, UniProt Q12809)
Assay: primary screen, population patch clamp on CHO cells stably expressing hERG; higher = less effect of the substance
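Note: peak tail current of the secondary pulse compared with the same well before compound.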

human ether-à-go-go-related gene (hERG) potassium channel, sequence (Q12809 whole entry, looked up): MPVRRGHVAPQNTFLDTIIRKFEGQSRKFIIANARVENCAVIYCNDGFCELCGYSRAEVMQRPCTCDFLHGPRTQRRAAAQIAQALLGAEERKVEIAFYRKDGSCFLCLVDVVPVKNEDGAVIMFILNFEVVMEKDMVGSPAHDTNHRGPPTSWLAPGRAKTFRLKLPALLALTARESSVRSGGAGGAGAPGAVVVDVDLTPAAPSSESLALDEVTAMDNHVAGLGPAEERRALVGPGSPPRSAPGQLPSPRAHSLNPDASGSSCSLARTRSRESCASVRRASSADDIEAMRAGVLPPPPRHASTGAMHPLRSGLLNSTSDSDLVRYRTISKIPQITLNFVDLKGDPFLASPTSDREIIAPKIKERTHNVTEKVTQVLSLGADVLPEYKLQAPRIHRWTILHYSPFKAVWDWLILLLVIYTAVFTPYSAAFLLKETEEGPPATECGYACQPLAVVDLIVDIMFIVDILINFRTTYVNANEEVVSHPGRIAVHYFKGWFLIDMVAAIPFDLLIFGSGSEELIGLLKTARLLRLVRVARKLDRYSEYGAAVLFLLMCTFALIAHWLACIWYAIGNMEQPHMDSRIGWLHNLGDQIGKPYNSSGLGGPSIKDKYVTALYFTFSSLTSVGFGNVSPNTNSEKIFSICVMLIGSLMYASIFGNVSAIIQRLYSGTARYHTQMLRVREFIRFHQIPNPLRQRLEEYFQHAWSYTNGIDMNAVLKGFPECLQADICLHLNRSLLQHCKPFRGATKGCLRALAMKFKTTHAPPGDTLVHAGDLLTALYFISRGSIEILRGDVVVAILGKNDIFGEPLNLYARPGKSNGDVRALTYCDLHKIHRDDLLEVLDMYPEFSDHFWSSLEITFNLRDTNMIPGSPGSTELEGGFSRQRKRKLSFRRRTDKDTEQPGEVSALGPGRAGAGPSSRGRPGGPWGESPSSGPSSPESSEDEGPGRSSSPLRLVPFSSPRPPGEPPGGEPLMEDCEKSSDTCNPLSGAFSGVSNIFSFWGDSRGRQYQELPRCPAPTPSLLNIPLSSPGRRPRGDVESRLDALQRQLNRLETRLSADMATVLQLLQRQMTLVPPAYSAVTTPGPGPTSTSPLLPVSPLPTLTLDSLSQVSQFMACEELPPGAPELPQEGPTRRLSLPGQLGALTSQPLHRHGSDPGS

| SMILES | hERG current change (%, negative = inhibition) at 10uM [%] |
| --- | --- |
| COC(=O)c1cc(-c2cccc([N+](=O)[O-])c2)c2c(=O)[nH]c(=O)n(C)c2n1 | 6.48 |
| CC1CCCCC12NC(=O)N(Cn1nnc3ccccc3c1=O)C2=O (stereo not shown) | -17.2 |
| COc1ccc(-c2cc(C(=O)N3CCN(c4ccccc4OC)CC3)no2)cc1OC | -0.868 |
| Cc1nnc2ccc(-c3cccc(C(F)(F)F)c3)nn12 | -9.04 |
| C=CCn1c(SCc2ccccc2)nc2c1c(=O)[nH]c(=O)n2C | -21.6 |
| CC1(C)CC(=O)C2=C(C1)OC1=C(C(=O)CC(C)(C)C1)C2c1ccccc1 | 16.9 |
| COc1ccc(/C=N\NC(=O)c2cc(O)c(O)c(O)c2)cc1COc1ccc(C(=O)OCC(C)C)cc1 | 21 |
| C[C@H](NC(=O)c1ccco1)C(=O)NC1CCCCCC1 | -0.515 |
| Cc1ccc(C(=O)NC(C)CCc2ccccc2)cc1[N+](=O)[O-] (stereo not shown) | -13.9 |
| O=C(c1cc(=O)[nH]c2ccccc12)N1CCc2ccccc2C1 | 11 |
| COc1cccc(CNCc2ccc(OC)cc2OC)c1.O=C(O)C(=O)O | -14.1 |
| O=C(CN1CCC(NC(=O)Nc2ccc(F)cc2)CC1)Nc1ccccc1[N+](=O)[O-] | -51 |
| Cc1ccc(C(=O)Nc2ccc(N3CCN(C(=O)c4cccs4)CC3)cc2)c(Cl)c1 | -5.13 |
| CN1CCN(NS(=O)(=O)c2ccc(Cl)cc2)CC1 | 19.4 |
| COC(=O)c1ccc(CSc2nnc(NC(=O)C3CC(=O)N(Cc4ccc(C)cc4)C3)s2)cc1 (stereo not shown) | 8.78 |
| CCCCCCn1c(CN2CCCCC2)nc2c1c(=O)n(C)c(=O)n2C | -35.7 |
| O=C(Nc1cccc(S(=O)(=O)N2CCCCC2)c1)C1CCC1 | 3.43 |
| COc1ccccc1OC(=O)c1ccc(SC)cc1OC | -24 |
| COc1ccc(/C=N/Nc2cc(C)nc3ccc(Br)cc23)cc1 | -35.1 |
| Cc1ccc(CNC(=O)c2ccc3c(=O)n(CC4CCCO4)c(=S)[nH]c3c2)cc1 (stereo not shown) | -9.6 |
| O=C(c1ccccc1)N1CCC(c2nc(-c3ccc(S(=O)(=O)N4CCOCC4)cc3)no2)CC1 | -60.8 |
| O=C(CN1C(=O)NC2(CCCc3ccccc32)C1=O)N1CCN(C(=O)c2ccco2)CC1 (stereo not shown) | -34.3 |
| O=c1ccc(-c2ccccc2)nn1Cc1ccc(Cl)cc1 | 2.52 |

| SMILES | hERG current change (%, negative = inhibition) at 10uM [%] |
| --- | --- |
| Br.CCCCN1C2=NCCCN2c2cc(C)c(C)cc21 | -65.4 |
| Cc1ccc(C(=O)N/C(=C\c2cccs2)C(=O)NCc2ccncc2)cc1 | -52.9 |
| CCOc1ccc(-n2c(SCc3nc(-c4cccs4)no3)nnc2-c2ccncc2)cc1 | -59.7 |
| O=[N+]([O-])c1ccc(Oc2cccc3cccnc23)c([N+](=O)[O-])c1 | -52 |
| CN(NC(=O)c1ccccc1Cl)c1ncc(C(F)(F)F)cc1Cl | -1.95 |
| CCN(CC(=O)NCc1cccs1)C(=O)c1ccc(-c2cccc(C(F)(F)F)c2)o1 | -82.3 |
| CN1CCN(CCCNC(=O)c2ccc(CS(=O)(=O)c3ccc(Br)cc3)o2)CC1 | -10.3 |
| COc1ccc2[nH]cc(C(=O)CN3CCN(C4CCCCC4)CC3)c2c1 | -54.8 |
| Cc1nc2ccc([N+](=O)[O-])cc2c(=O)n1Cc1ccc([N+](=O)[O-])cc1 | -76.8 |
| CC(C)(CN1CCCC1)NS(=O)(=O)c1ccccc1.Cl | 24.7 |
| Cc1ccc(Nc2ccc3nonc3c2[N+](=O)[O-])cc1 | 2.88 |
| COc1ccc2c(-c3ccccc3)cc(SC(C)C(N)=O)nc2c1 (stereo not shown) | 19.3 |
| Cl.OC(COc1ccc(Cl)c2ccccc12)CN1CCN(c2ccccn2)CC1 (stereo not shown) | -21.9 |
| C/C(N)=C(/C#N)C(=O)COC(=O)c1ccccc1O | -0.192 |
| CCOC(=O)c1ccc(NC(=O)c2cn(CCC#N)nc2-c2ccc3c(c2)OCCO3)cc1 | -4.59 |
| CC(C)CCn1c(=O)c2sccc2n2c(CCCC(=O)N3CCN(c4ccccn4)CC3)nnc12 | -65 |
| CN1CCN(C(=O)/C(=C/c2cn(S(=O)(=O)N(C)C)c3ccccc23)NC(=O)c2ccccc2)CC1 | 0.665 |
| Cc1nn(C)c(C)c1/C=C(/C(=O)C(C)(C)C)n1cncn1 | 28.5 |
| CC(Cc1ccccc1)NC(=O)/C=C/c1ccc([N+](=O)[O-])cc1 (stereo not shown) | -51.7 |
| CCN(CCn1cccn1)C(=O)C1CCC(=O)N(CCN2CCOCC2)C1 (stereo not shown) | 6.14 |
| CC(C)O.CCc1nnc(NS(=O)(=O)c2ccc(NC(=O)C(c3ccccc3)c3ccccc3)cc2)s1 | 2.36 |
| CCCn1c(SCC(=O)Nc2ccc3c(c2)OCCO3)nnc1-c1ccco1 | -66.1 |
| Cc1cc(C)cc(OCC(=O)Nc2ccc(N3CCCC3)cc2)c1 | 11.9 |

| SMILES | hERG current change (%, negative = inhibition) at 10uM [%] |
| --- | --- |
| COc1ccc(N(C(=O)/C=C/c2ccccc2)C2=CC3CCC(C2)N3C)cc1.Cl (stereo not shown) | -74.6 |
| CCCN1C2CCCC1CC(NC(=O)Nc1cccc(C(C)=O)c1)C2 (stereo not shown) | -5.62 |
| O=[N+]([O-])c1cc(S(=O)(=O)C(F)(F)F)ccc1NCC1CCCO1 (stereo not shown) | 16.5 |
| CCOc1ccc(N2CC(C(=O)NCc3ccccc3)CC2=O)cc1 (stereo not shown) | -12.3 |
| COc1cc(C2NC(=O)NC(C)=C2[N+](=O)[O-])cc(OC)c1OC (stereo not shown) | 9.03 |
| Cc1ccc(S(=O)(=O)NC(=O)Nc2ccc(C)cn2)cc1 | 14.6 |
| O=c1c2ccccc2nc(Cc2cccc([N+](=O)[O-])c2)n1-c1ccc(O)cc1 | -35.5 |
| C=CCSc1nnc(COc2ccc(=O)n(-c3ccccc3)n2)n1CC | -2.15 |
| CC(C)(C)NC(=O)C(c1ccco1)N(C(=O)c1csnn1)c1ccccc1 (stereo not shown) | -4.55 |
| Cc1ccccc1OCCOc1cccc(/C=N/NC(=O)Cc2nnc(N)s2)c1 | 14.2 |
| COc1cc(OC)cc(C(=O)NCC(=O)N2CCCCC2)c1 | 9.25 |
| O=[N+]([O-])c1ccc(Cl)c(NC(=S)N2CCCC2)c1 | 5.47 |
| O=C(Cc1ccccc1)Nc1ccc(C(=O)NCc2ccccc2)cc1 | 11.2 |
| Cc1c(CN(C)C)c2c(n1Cc1ccccc1)C(=O)c1ccccc1-2.Cl | -75.6 |
| CC(C)(C)C1CCc2c(C(=O)NNC(=O)/C=C/C(=O)O)csc2C1 (stereo not shown) | 10.3 |
| CCN(CC)c1nc(N2CCN(CCO)CC2)nc2ccccc12.Cl | -27.8 |
| OCC1(CCOc2ccccc2)CCN(C2Cc3ccccc3C2)CC1 | -72.8 |
| O=[N+]([O-])c1ccc(-n2nnnc2-c2ccccc2)c([N+](=O)[O-])c1 | 6.9 |
| COc1ccc(S(=O)(=O)N2CCCCCC2)cc1NC(=O)c1ccccc1F | 3.54 |
| CCOC(=O)C1CCN(C2CCN(C(=O)c3oc4c(F)cccc4c3C)CC2)CC1 | -71.1 |
| COc1ccccc1NC(=S)N(Cc1cccnc1)Cc1ccco1 | -33.6 |
| CCOC(=O)c1cnn(-c2nc(CC)nc3sc4c(c23)CCC4)c1N | 8.44 |
| Cc1ccc(C(=O)N2CCN(c3cc(=O)[nH]nc3-c3ccccc3)CC2)cc1 | -41.7 |

| SMILES | hERG current change (%, negative = inhibition) at 10uM [%] |
| --- | --- |
| Cc1cccc(OCCCn2c(CO)nc3ccccc32)c1 | -32.3 |
| COc1ccc(S(=O)(=O)N2CCN(Cc3ccc4c(c3)OCO4)CC2)cc1F | -30.5 |
| CCCCCCC(=O)Nc1ccc(C(=O)N2CCCC2)cc1 | 0.864 |
| Cc1ccc(C)c(N/C(N)=N/c2nc(C)cc(C)n2)c1 | -34.2 |
| Cc1nn(-c2ccccc2)c(N)c1Sc1cccc([N+](=O)[O-])c1.Cl | -65.9 |
| CN(C)NC1CC(=O)N(c2ccccc2)C1=O (stereo not shown) | 15.9 |
| Cc1cccc(N2CCN(CC(=O)Nc3ccccc3[N+](=O)[O-])CC2)c1C | -0.256 |
| Cc1ccc(OCCOc2cccc3ccc(C)nc23)c([N+](=O)[O-])c1.O=C(O)C(=O)O | -10.7 |
| O=C(NCCc1cccs1)C1CC(c2cccc([N+](=O)[O-])c2)=NO1 (stereo not shown) | -23.5 |
| COc1ccc(/C=C/C(=O)N(C)c2ccccc2C(=O)O)cc1 | -4.18 |
| Cc1ccc(-n2nc3c(=O)n(CCCC(=O)NCCN4CCN(C)CC4)nc(C)c3c2C)cc1 | 16.8 |
| Cc1ccc(OCC(=O)NCCNC(=O)COc2ccc(C)cc2)cc1 | 9.34 |
| CC(CN(C)Cc1ccccc1)OC(=O)c1ccc2c(c1)OCCO2.Cl (stereo not shown) | 5.15 |
| Cl.O=C(O)C1=CCNCC1 | 17.6 |
| COc1ccc(Nc2nc(-c3ccccc3F)nc3ccccc23)cc1OC | 0.695 |
| Cc1oc(-c2ccc(Cl)cc2)nc1CN1CCCC(C(=O)NCCCN2CCCC2=O)C1 (stereo not shown) | -30.8 |
| O=C(c1ccc(Br)s1)N1CCN(c2ncccn2)CC1 | -20.3 |
| CN1CCN(C(=O)C2=C[C@H](c3ccc(C(F)(F)F)cc3)C[C@H](OCc3ccc(CO)cc3)O2)CC1 | -40.4 |
| C=CCNC(=O)c1onc(CSc2ccc(F)c(F)c2)c1C(=O)NCC=C | -64.5 |
| CN(C)[C@@H]1C(=O)C(C(N)=O)=C(O)[C@@]2(O)C(=O)C3=C(O)c4c(O)cccc4[C@@](C)(O)C3[C@H](O)C12.Cl (stereo partly shown) | -1.22 |
| CC(C(=O)NCc1cccnc1)N1C(=O)c2ccccc2C1=O (stereo not shown) | 17.4 |
| Cc1ccc(C(=O)O)cc1S(=O)(=O)N1CCC(C(=O)O)CC1 | -4.77 |
